Screening data as filed in PubChem BioAssay.
SMN2 splice up – increases expression of the SMN2 splice variant; actives 2.8% (n = 210,000); HEK293 SMN2-luciferase splicing reporter, luminescence, 30-36 h; Potency, µM (top dose mostly 46.1 µM), for the others: at the top dose activity change, positive = activation, hits mostly activators; note: % of control where 0% means no effect; nearly all actives have a fitted effect of over 55% in size
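HEK293 cells carry an SMN2 minigene-luciferase reporter in which exon 7 inclusion puts luciferase in frame. Cells were seeded at 2000 cells/well, attached for 10-12 hours, then exposed to compounds for 30-36 hours at 37C before ONE-Glo luminescence.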
FLuc counter – firefly luciferase modulation, counter-screen for miR-21 project. P08659. purified FLuc, Km substrates, luminescence inhibition. Potency, µM (series often up to 57.5 µM), for inactives: top-dose activity change, negative = inhibition, hits mostly inhibitors. actives 6.9% (n = 360,000). AID 588342;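 note: plate controls were vehicle for no effect and reference inhibitor for full effect; nearly all actives have a fitted effect of over 55% in size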
Target sequence (P08659 whole entry, looked up): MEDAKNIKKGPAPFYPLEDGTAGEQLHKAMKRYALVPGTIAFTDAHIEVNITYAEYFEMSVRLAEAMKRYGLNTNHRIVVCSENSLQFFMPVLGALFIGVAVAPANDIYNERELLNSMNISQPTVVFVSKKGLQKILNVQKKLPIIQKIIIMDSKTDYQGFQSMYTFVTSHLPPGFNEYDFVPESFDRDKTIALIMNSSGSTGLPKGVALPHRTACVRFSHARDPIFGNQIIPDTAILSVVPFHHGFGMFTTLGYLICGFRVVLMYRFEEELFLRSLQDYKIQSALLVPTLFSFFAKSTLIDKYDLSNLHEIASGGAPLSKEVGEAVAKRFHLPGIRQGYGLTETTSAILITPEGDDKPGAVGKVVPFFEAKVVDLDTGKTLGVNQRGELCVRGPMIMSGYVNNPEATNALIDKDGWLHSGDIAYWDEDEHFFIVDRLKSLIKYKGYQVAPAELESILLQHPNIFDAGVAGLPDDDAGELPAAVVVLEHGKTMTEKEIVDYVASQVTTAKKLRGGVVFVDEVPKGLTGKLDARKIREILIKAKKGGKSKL
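Purified P. pyralis luciferase, 10 nM final, with Km-level 10 uM D-luciferin and 10 uM ATP in 50 mM Tris acetate pH 7.5, 10 mM Mg acetate, 0.01% Tween-20, 0.05% BSA; 6-point qHTS titration about 60 µM downward; luminescence read.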
uPA surface inh – cell surface uPA generation inhibition | cell surface uPA generation assay, qHTS | Potency, µM (doses to about 38.3 µM), for inactives: at the highest dose activity change, negative = inhibition, most hits filed as inhibitors | actives 0.31% (n = 330,000); active = well fitted inhibition curve with a large enough effect; inconclusive = small, poorly fitted or top-dose-only effect; inactive = no such curve, though single readings can be large or run the other way; tested in mouse RAW 264.7 cells; note: % is set by controls: 0 for no effect and ±100 for the full control effect; nearly all actives have a fitted effect of over 55% in size
NPC1 prom act – activates the NPC1 promoter; AID 485313; Huh7 NPC1 promoter luciferase reporter, 24 h; actives 2.4% (n = 320,000); Potency, µM (titrated, usually from 9.22 µM), for inactives: at the highest dose activation, actives largely listed as activators; note: % of control where 0% means no effect; nearly all actives have a fitted effect of over 60% in size
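NPC1 promoter–luciferase Huh7 cells; 24 h compound; luminescence.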
ELG1 genotoxic – genotoxicity induction in ELG1-luciferase HEK293T cells | actives 1.3% (n = 330,000) | HEK293T ELG1-luciferase reporter, luminescence, 16 h | Potency, µM (doses to about 46 µM), for inactives: at the top dose activity change, positive = activation, most hits filed as activators; note: % of control where 0% means no effect; nearly all actives have a fitted effect of over 60% in size
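Quantitative HTS format in 1536-well plates. HEK293T ELG1-luciferase reporter cells receive test compound and are incubated 16 hr at 37 °C, 5% CO2; ONE-Glo added, 30 min room temperature, then luminescence read.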
Rab9 promoter act – activators of Rab9 promoter; Huh7 Rab9 promoter-luciferase reporter, luminescence, 24 h; Potency, µM (series often up to 9.22 µM), without a hit: top-dose activation, negative = inhibition, usual class: activators; actives 2.8% (n = 320,000); note: % of control where 0% means no effect; nearly all actives have a fitted effect of over 60% in size
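Using Huh7 cells stably transfected with Rab9 promoter–luciferase, compounds were incubated 24 h at 37 °C, 5% CO2; luciferase luminescence was read 10 min after reagent addition.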
The depositor's hits bear a star; u = inconclusive; x = no result given; [ ] = another dose, or the depositor's remark. Sampled rows, rich in hits. Any-hit rate of the full collection: about 7.3%. Unless noted, calls come from the whole dose curve; as a rule, active = well fitted curve in the direction sought with a large enough effect; inconclusive = small, poorly fitted or top-dose-only effect, or another doubt; inactive = no such curve, though single readings can be large; an effect the other way counts as inactive or inconclusive. Potency is the fitted concentration of half-maximal effect.

SMILES	SMN2 splice up	FLuc counter	uPA surface inh	NPC1 prom act	ELG1 genotoxic	Rab9 promoter act
CC(O)CNc1ncnc2cc(-c3ccc(F)cc3)sc12 (configuration not stated)	x	11µM*	-15%	u	u	u
CCn1c(C)nc2cc(C(=O)N/N=C/c3ccc(O)c(O)c3O)ccc21	-18%	13µM*	-1%	-2%	-17%	5%
COc1ccc(CCNC(=O)CSc2nnc(-c3ccccc3)c3ccccc23)cc1OC	2%	3%	-3%	-3%	-3%	-6%
O=C(c1cccs1)N1CCN(c2nc3c(F)cc(F)cc3s2)CC1	x	u	-2%	13%	-4%	14%
CC(C)(C)c1nnc(NC(=S)Nc2ccccc2)s1	13µM*	9.5µM*	0%	3.5µM*	u	3.2µM*
Cc1ccc(C)c(N2CCN(C(=O)c3cccn3-c3nnc(N4CCCCC4)s3)CC2)c1	x	-14%	x	x	x	x
O=C(c1csnn1)N1CCC2(CC1)CN(c1ccccn1)C2	-19%	x	x	x	x	x
CC(=O)Nc1ccc2oc(-c3ccccc3Br)nc2c1	11µM*	2.4µM*	-4%	0.89µM*	1.8µM*	0.45µM*
O=C(O)CNc1nc(-c2ccccc2)nc2c1oc1ccccc12	x	u	0%	-5%	0%	-7%
CC(=O)Nc1ccc(NC(=O)c2cc(-c3ccc(C)cc3O)n[nH]2)cc1	x	-11%	3%	30%	3%	28%
COc1ccc(/C=C2\SC(N)=NC2=O)cc1	x	15µM*	-11%	2%	4%	25%
CC(C)CC(=O)Nc1nnc(S(=O)(=O)Nc2ccccc2)s1	x	-1%	7%	-11%	4%	-2%
N/C(=N\OC(=O)c1cccc(Cl)c1)c1cccnc1	11%	6.7µM*	0%	17%	10µM*	11%
COc1ccc(-n2ccnc2CN2CCCC(CO)(Cc3cccc(OC)c3)C2)cc1 (configuration not stated)	x	24µM*	2%	-3%	-9%	1%
COc1ccc(C(=O)NCCSc2ccccc2)cc1OC	14µM*	u	0%	u	u	u
CCSc1ccc(-c2ccc(C)cc2)nn1	10µM*	2.4µM*	-11%	1µM*	u	0.71µM*
O=C(NCc1cccs1)c1cc(-c2ccccc2)on1	25µM*	u	-5%	2.5µM*	7.3µM*	2.5µM*
CCc1ccc(-n2c(C)nc3cc(C(=O)NCCc4ccccc4)ccc32)cc1	x	0%	x	x	x	x
COc1cc(OC)cc(C(=O)NCC(c2cccs2)S(=O)(=O)c2ccc(F)c(C)c2)c1 (configuration not stated)	x	-2%	x	x	x	x
NS(=O)(=O)c1ccc(NCC2COc3ccccc3O2)c([N+](=O)[O-])c1 (configuration not stated)	11%	-11%	4%	-1%	4%	21%
Nc1ccn([C@H]2O[C@@H](COP(=O)(O)O)[C@@H](O)[C@H]2O)c(=O)n1	-20%[9.22 µM]	x	x	x	x	x
CCCN(CC(=O)Nc1ccccc1C)C(=O)c1ccc2ccccc2n1	x	2%	-23%	-6%	0%	3%
O=C(N/N=C/c1ccsc1)c1ccc2c(c1)OCO2	x	3.4µM*	-4%	3.5µM*	u	2.8µM*
CCCc1cc(C(=O)Nc2cc(C)ccc2O)no1	x	2.7µM*	-4%	27%	15µM*	-19%
O=C(Nc1ccccc1)c1cc2ccccc2o1	13µM*	1.2µM*	-5%	2.8µM*	u	1.6µM*
SMILES	SMN2 splice up	FLuc counter	uPA surface inh	NPC1 prom act	ELG1 genotoxic	Rab9 promoter act
COc1cccc(N(CC(=O)NC2CCCC2)C(=O)CCC(=O)Nc2cc(C)on2)c1	x	-1%	-1%	-19%	0%	-3%
O=C1C(c2ccc(F)cc2)N(Cc2ccccc2Cl)C(=O)CN1C1CCCCC1 (configuration not stated)	x	-4%	x	x	x	x
COc1cc(NC(=O)/C=C/c2ccccc2[N+](=O)[O-])cc(OC)c1	u	21µM*	4%	17%	0%	25%
O=C(O)C1=C(C(=O)Nc2ccc(F)c(Cl)c2)CCCC1	13%	0%	3%	-1%	0%	0%
CC(=O)N1CCN(c2ccc(NC(=O)c3ccccc3Cl)cc2)CC1	x	-4%	-4%	1%	1%	2%
Cc1ccc(C2=NN(C(=O)CN3C(=O)c4ccccc4S3(=O)=O)C(c3ccco3)C2)cc1 (configuration not stated)	18%	0%	-4%	-7%	-3%	-6%
O=S(=O)(c1cccs1)N1CCN(Cc2nc3ccccc3s2)CC1	-38%	17µM*	1%	-2%	28%	-2%
NC(=O)c1ccccc1NC(=O)C1CCCN(c2ncnc3onc(-c4ccc(F)cc4)c23)C1 (configuration not stated)	x	-14%	x	x	x	x
CCn1c(CSc2nc3ccccc3s2)nc2ccccc21	-34%	24µM*	3%	1%	3%	1%
Cc1ccc(Nc2nc(-c3ccccc3)cs2)nc1	x	0.38µM*	10µM*	0.45µM*	0.33µM*	0.56µM*
CCOC(=O)c1sc(=NC(=O)c2ccccc2Br)n(C)c1C	x	2.1µM*	-1%	u	u	u
COc1ccc(Br)c(C(=O)Nc2cc3c(cc2N2CCCC2)n(C)c(=O)c(=O)n3C)c1	x	6%	x	x	x	x
COc1ccc(-c2csc(Nc3ccccc3)n2)cc1	4µM*	3µM*	1%	2.2µM*	2.1µM*	1µM*
COc1ccc(-c2cc(C(=O)O)no2)cc1	x	-3%	6%	-4%	1%	-3%
COc1nc2ccccc2cc1-c1noc(-c2cccnc2)n1	-7%	1%	x	9%	-4%	2%
CCOC(=O)CCC(=O)Nc1nnc2n1CCS2	x	4%	x	x	x	x
